# In the supplement of paper PMC6555819:
# Experiments:
# Assay in all cases: PBM binding z-score (relative to random genomic background probes); higher = stronger binding; sequences stand for … in GC…GCGATTGACAGCGTAGAATGAAGG
# [1] = test system: PPARg:RXRa DBDmut IVT, anti-RXR (DBD mutation: RXRa K156A/R161A, NR concentration 270 nM, RXRa partner concentration 90 nM)
# Procedure, shortened: (§1)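 Ligand-free nuclear receptor dimers were bound for 1 h to custom Agilent 4×180K protein-binding microarrays. Detection used antibodies against each partner (one per run). Binding z-scores rest on regression-normalized fluorescence, with random background probes as the reference.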
# [2] = test system: PPARg:RXRa IVT, anti-PPARg (NR concentration 270 nM, RXRa partner concentration 90 nM)
# Procedure, shortened: as §1
# [3] = test system: PPARg DBDmut:RXRa IVT, anti-PPARg (DBD mutation: PPARg1 K132A/R137A, NR concentration 270 nM, RXRa partner concentration 90 nM)
# Procedure, shortened: as §1
# [4] = test system: PPARg DBDmut IVT, anti-PPARg (DBD mutation: PPARg1 K132A/R137A, NR concentration 270 nM)
# Procedure, shortened: as §1
# [5] = test system: PPARg homodimer (NR concentration 180 nM)
# Procedure, shortened: as §1
# [6] = test system: PXR:RXRa (NR concentration 270 nM, RXRa partner concentration 90 nM)
# Procedure, shortened: as §1
# [7] = test system: PXR homodimer (NR concentration 270 nM)
# Procedure, shortened: as §1
# [8] = test system: RARa:RXR (NR concentration 270 nM, RXRa partner concentration 90 nM)
# Procedure, shortened: as §1
# [9] = test system: RARa homodimer (NR concentration 270 nM)
# Procedure, shortened: as §1
# [10] = test system: RARb:RXRa (NR concentration 270 nM, RXRa partner concentration 90 nM)
# Procedure, shortened: as §1
# [11] = test system: RARb homodimer (NR concentration 270 nM)
# Procedure, shortened: as §1
# [12] = test system: RARg:RXRa (NR concentration 270 nM, RXRa partner concentration 90 nM)
# Procedure, shortened: as §1
# [13] = test system: RARg homodimer (NR concentration 270 nM)
# Procedure, shortened: as §1
# [14] = test system: RXRa DBDmut IVT, anti-RXR (DBD mutation: RXRa K156A/R161A, NR concentration 90 nM)
# Procedure, shortened: as §1
# [15] = test system: RXRa homodimer (NR concentration 180 nM)
# Procedure, shortened: as §1
# [16] = test system: THRa:RXRa (NR concentration 90 nM, RXRa partner concentration 90 nM)
# Procedure, shortened: as §1
# [17] = test system: THRa homodimer (NR concentration 90 nM)
# Procedure, shortened: as §1
# [18] = test system: VDR homodimer (NR concentration 270 nM)
# Procedure, shortened: as §1
Sequence,PBM binding z-score [1],PBM binding z-score [2],PBM binding z-score [3],PBM binding z-score [4],PBM binding z-score [5],PBM binding z-score [6],PBM binding z-score [7],PBM binding z-score [8],PBM binding z-score [9],PBM binding z-score [10],PBM binding z-score [11],PBM binding z-score [12],PBM binding z-score [13],PBM binding z-score [14],PBM binding z-score [15],PBM binding z-score [16],PBM binding z-score [17],PBM binding z-score [18]
CAGCCTAGGACAGGGCCAGTATAGGAGGAACGTT,-0.459,-0.805,-1.23,-1.3,0.0188,-0.859,-0.323,-0.684,-0.467,-0.0437,-0.1,-0.205,0.0959,-0.669,-0.283,0.127,-0.164,-0.467
ATACCAAGGTGATCGTGAGGTCTTTGATACTAAC,0.237,1.08,0.449,0.702,0.551,0.655,-0.114,0.833,0.255,0.705,0.992,0.797,0.392,0.0771,0.435,2.38,1.65,0.438
GCTGCTAGGTCAGGTTGGTCAGGTAACGGGTACG,2.86,2.24,-0.63,-0.722,0.641,0.475,-0.529,0.834,-0.052,3.15,2.89,2.59,3.55,0.37,1.06,2.32,2.02,0.789
GCAGACAGGTGAATCGCAGGTAACTCAGGGTGGC,0.726,0.657,-0.695,-0.904,-0.727,-0.313,-0.959,0.0382,-0.689,0.443,0.0663,0.806,0.164,-0.612,0.449,1.31,-0.285,-0.754
AGAATGAGGTTATACGTAGATCATGGAAGAAAGT,3.69,2.6,1.46,0.947,1.21,1.25,0.482,1.77,0.298,1.53,1.02,2.06,1.29,1.74,2.45,2.42,0.532,0.975
CGTGAAAGTTCAAGGTAACGTAACAGAAAGCAGC,0.31,1.59,1.08,0.978,2.81,4.03,2.44,3.46,0.962,4.93,3.23,5.05,5.85,4.44,4.04,3.07,0.878,3.01
TCTAGGTGGTCAAAGGTCACACACTCGAAATGCG,3.06,5.9,1.01,1.59,4.5,6.19,1.82,7.34,2.69,5.22,5.07,7.33,6.07,1.85,8.65,4.41,1.74,2.4
CCTACTGGGCCAAAAAGGTCATTAATGCCGATAA,3.72,3.94,0.336,0.139,3.45,4.39,3.17,5.01,1.3,3.64,4.32,4.16,3.68,0.627,4.26,2.91,0.449,2.2
CGTCCAAGGTCAGCAGGACAGTGAAAGCGACGTG,2.27,2.58,0.502,-0.859,1.75,2.27,0.176,2.92,0.175,5.17,3.89,5.05,6.09,2.33,3.68,3.72,1.9,0.589
TTACCAAGGTGAGATGAGGTCGTTGATCCAACTC,1.15,2.16,-0.0123,0.496,0.827,5.21,0.58,2.44,0.0224,1.83,1.54,1.49,1.26,0.446,1.85,4.77,2,2.31
AATACAGGGTCACTAGGCCAAAGTAGGTACGAAT,4.25,6.12,1.52,1.47,2.51,3.27,0.193,4.17,0.959,4.31,3.62,5.16,4.42,2.71,5.98,3.48,1.09,2.19
ATCGAAAGGTCGCCGAGGTGAGTATACACCGTTT,0.699,2.7,1.2,0.615,1.79,3.34,0.6,4.03,0.336,4.25,3.6,4.9,5.02,1.78,5.24,4.1,1.17,1.53
AATACAGGGTCAATAGGCCAGAGTAGGTACGAAT,2.44,4.21,1.55,0.759,2.2,2.69,0.585,3.85,0.911,4.17,3.5,5.29,4.37,2.4,4.89,3.03,0.474,2.13
AATACAGGGTCACTAGGCCAGAGCAGGTACGAAT,4.31,5.63,2.36,1.22,2.4,3.16,-0.000752,4.15,0.899,4.16,3.36,5.15,5.08,2.67,5.66,3.31,1.07,2.39
AGAATGAGGTTAAGATCAGGGAGACAGAATACAT,3.04,2.59,1.8,0.747,0.955,1.26,0.933,1.95,0.709,1.91,1.15,1.94,1.5,1.06,2.49,2.55,0.979,0.818
ATCTCTAGGTAAAAGTGCAGTGAATCCCGAGGAT,2.08,2.5,0.765,0.971,0.819,0.0221,0.246,-0.0111,0.256,0.518,0.183,0.363,0.23,-0.0923,0.454,0.235,-0.373,0.138

Sequence,PBM binding z-score [1],PBM binding z-score [2],PBM binding z-score [3],PBM binding z-score [4],PBM binding z-score [5],PBM binding z-score [6],PBM binding z-score [7],PBM binding z-score [8],PBM binding z-score [9],PBM binding z-score [10],PBM binding z-score [11],PBM binding z-score [12],PBM binding z-score [13],PBM binding z-score [14],PBM binding z-score [15],PBM binding z-score [16],PBM binding z-score [17],PBM binding z-score [18]
ATACCAAGGTGATCGTGAGGCCGTTGATACTAAC,0.533,1.06,0.198,0.471,0.381,0.595,0.275,1.03,-0.0475,0.735,0.758,0.629,0.127,0.132,0.254,2.05,1.14,0.643
ACTAGCAGTCCAAGTTTGGGTCACTCAAACAAAG,-0.573,0.678,-0.264,-0.283,-0.0489,0.921,-0.137,1.4,-0.47,1.24,1.97,0.986,0.834,0.395,0.691,2.16,1.07,0.0671
TCTTGTAGATTAATAGAGGTTAAGAAAGTGCGCT,2.32,0.996,0.986,0.929,1.23,3.4,0.795,2.2,0.565,1.21,1.51,0.95,0.856,1.23,1.66,1.81,-0.0934,0.699
CCTTACGGGTCACTGACAGGTTATATCATTTGGA,3.09,3.76,1.37,0.355,2.85,3.69,0.432,4.84,0.665,4.08,3.45,5.75,4.58,1.64,5.22,2.96,0.162,1.32
ATATGTACGTTATCGGGTCATTCAGTTTGCGCAT,1.03,2.37,1.71,1.76,1.32,3.32,7.47,3.02,0.585,1.93,2.25,2.06,1.64,1.78,2.34,3.26,2.69,4.2
TCTTGTAGATCAACAGGAGGTTAAGATAGATCGA,1.53,1.03,0.933,1.02,0.31,0.729,-0.114,1.05,0.362,0.506,0.539,1.16,0.391,0.496,1.04,0.854,-0.513,-0.27
CTCGAAAGGTTGTGCTCAGGTGAGTATACCAAAC,-0.27,-0.00807,-0.154,-0.108,0.203,0.645,-0.0824,1.38,0.121,1.2,0.954,1.31,0.452,0.56,0.825,2.84,0.886,0.0434
CCTCGGAAGACAGAAGGTCAGAGCTGTCCGCTTT,-0.276,-0.376,-1.12,-1.96,1.82,1.38,-0.0252,1.89,0.512,2.33,3.01,2.34,2.32,0.101,1.83,1.56,-0.133,0.00286
AGAACGAGGGCACGCCGAGTTGATAGCAGAGTAG,3.84,4.08,0.68,-0.645,0.0729,1.38,0.119,0.82,-0.438,2.57,1.2,1.96,2.36,1.75,1.47,1.96,-0.089,1.81
CAGCCTAGGTTAGGGCCAGTATAGGAGGAACGTT,-0.289,-0.377,-1.05,-1.1,-1.26,-0.636,-0.655,-0.399,-0.834,0.516,0.216,0.0888,0.349,-0.851,0.0782,-0.0554,-0.75,-0.636
TGTCAAGGTTCAAAGGTAACGTAAGTATCCACAC,-0.0297,3.17,0.246,0.633,3.16,4.14,0.595,5.82,0.446,3.32,1.99,4.38,3.11,4.37,6.08,3.12,-0.0609,4.49
CCTTACGGGTTAAGGTTATAGCACGGGTGGTACG,0.0868,0.867,-0.169,-0.202,0.702,1.16,0.325,1.85,0.517,1.8,1.42,1.43,0.999,-0.691,2.18,2.64,1.75,0.766
CTTATTAGTTGACCATAAGGGCAACCGAAGCTCG,0.601,0.869,1.18,1.03,0.708,0.686,0.516,0.781,1.3,1.72,2.23,1.24,1.13,0.578,0.722,2.04,1.36,0.553
ATCTCTAGGTAACAACTTCAGTGAAAGAGAGGAC,3.07,2.74,1.64,1.45,0.774,0.286,0.641,0.537,0.713,0.586,0.514,0.787,0.752,-0.232,0.536,1.14,0.654,0.576
CCCACTGGGGCAAGGTTACCATAACGCACAGCCA,4.18,5.58,2.71,0.0183,1.07,0.144,-0.536,1.05,0.0116,1.75,1.4,1.18,1.2,-1.3,1.09,1.23,0.178,-0.227
